This note sets out measurements from PubChem BioAssay AID687014 (The Scripps Research Institute Molecular Screening Center, 2013).

Values joined by “and” are separate entries in the source; they are usually repeats but may differ in a detail not shown here. Equal values may be shown once. Hit rate of the full screen: of about 370,000 compounds, about 6,800 (1.8%) were called active.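 How the source made its calls: active means activation above a cutoff set at the mean of all screened compounds plus 3 SD (cut at about 10% in these data); inactive means the rest.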 The entries come from a sample that favours actives as a whole.

In the assay the test system is Nuclear hormone receptor DAF-12 (Heterodera glycines), GAL4 fusion. As to the kind of experiment: hgDAF-12 GAL4 fusion reporter activation – cell-based, luminescence, HEK293, UAS-luciferase, primary screen (AID 687014).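 Further: 0% = DMSO wells and 100% = sodium butyrate wells.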 The settings on record: HEK293 GAL4-hgDAF12 UAS-luciferase reporter, agonist luminescence; at 6.8 µM; active compounds read high; normalized to butyrate control. Background: In a reporter assay the amount or activity of a reporter protein is the signal.
With `O=C(Nc1cccc(Cl)c1)c1cncn1-c1ccc(F)cc1`, the activation was 1.29% (inactive). As for `CCOc1ccc(NC(=O)N(CCC(C)C)C(C)c2ccco2)cc1` (stereo not drawn), the figure is -1.26% (inactive); as for `Cc1ccc(NC(=O)c2ccc(Cl)nc2)cc1S(=O)(=O)N1CCOCC1`, 3.09% (inactive). Then `CCC1CCc2c(sc(NC(C)=O)c2C#N)C1` (stereo not drawn), with -1.78% (inactive); and `N/C(=N\OC(=O)CCC1CCCCC1)c1ccccn1`, with 14.7% (active); and `CCOC(=O)[C@]12CCCCC/C=C\1N(Cc1ccc(OC)cc1)C(=O)[C@H]2CC(=O)NCCCN1CCCC1=O`, with 3.26% (inactive). For the molecule `Cc1ccc(-n2nc3cc(C)c(NC(=O)c4cccnc4)cc3n2)cc1`, the activation was 3.33% (inactive).

Turning to `Cn1cc[n+](C)c1COc1ccc(C=O)cc1`, the activation was 1% (inactive). As to `Clc1ccc(-n2c(COc3ccccc3)nnc2SCc2nc3ccccc3[nH]2)cc1`, the activation is 0.78% (inactive).

For `COCc1[nH]nc2c1C(c1ccccc1)N(c1ccccc1)C2=O` (stereo not drawn), the activation is 0.79% (inactive). Consider `COC(=O)[C@]12C[C@H](CC(=O)NCc3ccccc3)C(=O)N(CCC3=CCCCC3)C1=C[C@H](C(C)(C)C)O[C@@H]2C`, for which the activation is -0.89% (inactive).

As to `Cc1noc(C)c1CCC(=O)N1CCCC(CO)(Cc2ccccc2)C1` (stereo not drawn), the activation is 9.68% (inactive). Then `CCc1ccc(C(=O)NN=C2CCCCCC2)s1`, with 3.37% (inactive); and `COc1ccc2c(c1)CN1CN(CCc3ccccc3)S(=O)(=O)CC21` (stereo not drawn), with 0.93% (inactive); and `CC(C)C[C@@H](NC(=O)[C@H]1CCCN1C(=O)Cc1ccccc1)C(N)=O`, with 1.33% (inactive).

`Cn1c(=NC(=O)C2CC2)sc2cc(F)cc(F)c21`: the activation is 14% (active). As for `CCOC(=O)CNC(=O)CSc1ncccc1-c1nc2ccccc2[nH]1`, the figure is -0.67% (inactive); as for `N/C(=N\OC(=O)Cc1ccc([N+](=O)[O-])cc1)c1ccccn1`, 5.64% (inactive); as for `CN1CCc2ccccc2C1Cc1ccccc1NC(=O)c1sc2ccccc2c1Cl` (stereo not drawn), 5.85% (inactive). As for `CCOC(=O)c1c(NC(C)=O)sc2c(O)c(Br)ccc12`, the figure is 1.29% (inactive); as for `COc1cccc(-c2nnc(SCCOc3ccc4c(C)cc(=O)oc4c3)o2)c1`, -0.66% (inactive).

As to `CCCN(CCC)c1ccc(C(O)c2nnc(-c3ccccc3)o2)cc1` (stereo not drawn), the activation was -0.77% (inactive). As for `COc1ccc(NC(=O)c2c(C)oc3c2CCCC3)cc1`, the figure is 3.38% (inactive); as for `O=C(Nc1ccn(Cc2ccccc2)n1)c1cccc(F)c1`, 20% (active); as for `C=CCN1C(=O)[C@H](CC(=O)NCCCN2CCCC2=O)[C@@]2(C(=O)OCC)CCCC=C12`, -1.4% (inactive). As for `N#CCC[C@H]1CC[C@]2(CCCN(Cc3ccc(Cl)cc3)C2)O1`, the activation was -2.81% (inactive). As for `Cc1ccc(NC(=O)C(=O)NCC2CCN(C(=O)c3cccc([N+](=O)[O-])c3)CC2)cc1`, the figure is 1.22% (inactive); as for `COc1ccc(/C=N/Nc2ccccc2C(=O)O)cc1`, 12.8% (active); as for `O=S(=O)(NCCc1csc(-c2ccccc2)n1)c1cccnc1`, -0.11% (inactive). Then `O=C(COC(=O)c1ccc(F)cc1)NCCCc1ccccc1`, with -2.09% (inactive). `CC(=O)Nc1cccc(C(=O)OCN2C(=O)c3ccccc3C2=O)c1`: the activation is -0.37% (inactive). Consider `COc1ccc(N=C(C)c2sc3ccccc3c2O)cc1`, for which the activation was 13.8% (active). Then `O=C(O)Cc1csc(-c2cccc(Oc3ccccc3)c2)n1`, with 2.98% (inactive) and 2.42% (inactive); and `COc1cccc(CNC(=O)Cn2c(=O)oc3cc(S(=O)(=O)N4CCCCC4)ccc32)c1`, with -2.85% (inactive); and `Cc1csc(NC(=O)CSc2nnc(-c3cccnc3)o2)n1`, with 4.01% (inactive). Then `O=C1NC[C@H](CCCCN2C[C@H](Cc3ccc(O)cc3)N(CCc3ccccc3)C(=O)C2=O)N(CCc2ccccc2)C1=O`, with -1.46% (inactive); and `Cc1ccccc1N1CC(c2nc3ccccc3[nH]2)CC1=O` (stereo not drawn), with 0.19% (inactive).

Regarding `Oc1cccc2cc(-c3ccncc3)cnc12`, the activation was 15.1% (active). For `COC(=O)C1CN(CC(C)C)CCS(=O)(=O)N1Cc1ccc(F)cc1` (stereo not drawn), the activation is -3.03% (inactive). Then `CSCCC(NC(=O)c1ccco1)C(=O)Nc1cc(C)ccn1` (stereo not drawn), with 11.9% (active). Consider `COCC(=O)N1CCCC(C(=O)c2ccc(C(F)(F)F)cc2)C1` (stereo not drawn), for which the activation is -2.29% (inactive). As for `O=C(O)c1ccc(N=NN2CCOCC2)cc1`, the figure is 10.6% (active); as for `Cc1cnc(NC(=O)Cn2cnc3c2c(=O)n(C)c(=O)n3C)s1`, -0.21% (inactive). As for `Cc1ccc(CN2CCN(Cc3ccccc3-c3ccco3)CC2CCO)o1` (stereo not drawn), the figure is -2.88% (inactive); as for `N#Cc1c(-c2ccccc2)c(-c2ccccc2)n[nH]c1=O`, 0.04% (inactive). Then `O=Cc1cn(-c2ccccc2)nc1-c1ccccn1`, with -0.68% (inactive). Regarding `COc1cccc(C(O)Cc2nc3ccccc3n2C)c1OC` (stereo not drawn), the activation was 3.91% (inactive). As for `O=c1oc(-c2ccccc2NS(=O)(=O)c2ccc(Cl)cc2)nc2ccccc12`, the figure is 0.61% (inactive). `Cc1ccc(-c2noc(-c3ccccc3C(=O)NCC3CCCO3)n2)cc1` (stereo not drawn): the activation was 3.26% (inactive).

Take `C=CCN1C(=O)[C@@H](CC(=O)N2CCN(C(=O)c3ccco3)CC2)[C@]2(C(=O)OC)CCCCC=C12`: the activation was 0.44% (inactive). `COC(=O)[C@]1(C#N)CC(=O)N(CC2CCCCC2)[C@@H]1c1ccccc1`: the activation was 1.35% (inactive).

For the molecule `COc1ccc(C=C2CCC3C(CCCC34OCCO4)C2=O)cc1` (stereo not drawn), the activation was 2.78% (inactive). As for `O=C(NC1CCCCCC1)C1CCN(C(=O)c2ccc(Cl)cc2)CC1`, the figure is -2.28% (inactive). As for `COc1cccc2cc(/C(C)=N/NC(=O)c3ccco3)oc12`, the figure is 4.73% (inactive). `O=S(=O)(c1ccc(Br)cc1)c1nc(-c2ccccc2)oc1N1CCOCC1`: the activation was -0.08% (inactive).

Regarding `Fc1ccc2cnc(-c3ccccc3)cc2c1`, the activation was 15.4% (active). Take `COc1ccc(CN(CCN2CCOCC2)C(=O)c2ccc(C)cc2)cc1OC`: the activation is 2.69% (inactive). Then `CCOC(=O)[C@]12CCCC=C1N(CCCOC)C(=O)[C@@H]2CC(=O)N1CCOCC1`, with 0.45% (inactive). As to `Cc1ccc(NC(=O)c2ccco2)cc1`, the activation was 13.3% (active). Turning to `CS(=O)(=O)N1CCC(C(=O)N2CCN(c3ccccc3)CC2)CC1`, the activation was -2.01% (inactive). Then `O=C(c1ccccc1)c1ccc(-c2ccccc2C(=O)NC2CCCCN(Cc3ccc(Cl)cc3)C2=O)cc1` (stereo not drawn), with 3.48% (inactive). As for `O=C(CSc1nc2ccccc2s1)N=Nc1c(O)[nH]c2ccccc12`, the figure is -2.84% (inactive); as for `CCOc1ccc(S(=O)(=O)NCC2CCCO2)cc1` (stereo not drawn), -0.13% (inactive). With `Cc1cc(NC(=O)C(C)N2C(=O)c3ccccc3S2(=O)=O)no1` (stereo not drawn), the activation is -0.78% (inactive). As for `O=C(Nc1ccc(Br)cn1)c1ccc([N+](=O)[O-])cc1Cl`, the figure is 11.7% (active). Take `CCn1c2ccccc2c2cc(NC(=O)CSc3nnc(-c4ccccc4)n3-c3ccc(C)cc3)ccc21`: the activation was 1.54% (inactive). As for `CC(C(=O)N=Nc1c(O)n(C)c2ccc(Br)cc12)n1cnc2ccccc2c1=O` (stereo not drawn), the figure is 0.17% (inactive); as for `Cc1sc2ncnc(N3CCC(C(=O)NNC(=O)c4ccc(F)cc4)CC3)c2c1C`, -1.73% (inactive). As for `Cc1cccc(NC(=O)c2cccc(C(=O)Nc3cccc(C)c3C)n2)c1C`, the figure is -1.93% (inactive); as for `O=C(Oc1ccc(-c2nc(-c3ccccn3)no2)cc1)c1ccccc1`, 10.9% (active); as for `COc1ccc(/C(N)=N/OC(=O)CCCc2ccccc2)cc1`, -0.4% (inactive). As for `CN1[C@H](Cc2ccccc2)COc2cccc(N3CCSCC3)c2S1(=O)=O`, the figure is 4.83% (inactive).

In the case of `CC(=O)NC(c1ccccc1)c1nc(-c2cccc(C(C)C)c2)cs1` (stereo not drawn), the activation was 1.94% (inactive). As for `O=S1(=O)c2c(cccc2N2CCSCC2)Oc2ccccc2CN1Cc1cn(Cc2ccc(F)cc2)nn1`, the figure is -4.41% (inactive). As for `C/C(=N\Nc1ccc(Cl)nn1)c1ccccc1O`, the figure is 1.05% (inactive).

In the case of `COc1ccc(C2CC=C(C(=O)O)C(c3ccccc3F)N2S(=O)(=O)c2ccc(C)cc2)cc1OC` (stereo not drawn), the activation is 3.93% (inactive). Then `Cc1ccc(NC(=S)Nc2ncccc2C)c(C)c1`, with 11.8% (active). Take `N#Cc1ccc(OC[C@@H](O)CN2CCC(C(O)(c3ccccc3)c3ccccc3)CC2)c(F)c1`: the activation was -0.04% (inactive). Then `COc1cc(/C=N/Nc2nc3ccccc3s2)ccc1O`, with 15% (active); and `CC(C)N(Cc1nnc(-c2ccc(Cl)cc2)o1)C(=O)C1=COCCO1`, with 0.6% (inactive); and `Nc1ccccc1-c1nc2ccncc2[nH]1`, with 3.95% (inactive).

With `O=C(OC12CCCN(C1)/C(=C/c1cccnc1)C2)C1CCCC1` (stereo not drawn), the activation is -3.6% (inactive). Turning to `CCOC(=O)[C@@]12CCC3=C1N(CCC3)C(=O)[C@H](CC(=O)N1CCN(C(=O)c3ccco3)CC1)C2`, the activation is -0.79% (inactive). In the case of `Nc1ncnc2c1ncn2[C@@H]1O[C@H](C(=O)N[C@@H](CCc2ccccc2)C(=O)NCC(=O)N2CCOCC2)[C@@H](O)[C@H]1O`, the activation was 1.87% (inactive). For the molecule `CC1CCCN(c2ccc(C(=O)NCCc3ccccc3)cn2)C1` (stereo not drawn), the activation is 18.4% (active). As for `COc1ccc(-c2cc(-c3nnc(SCc4ccc([N+](=O)[O-])cc4)n3N)[nH]n2)cc1`, the figure is 3.72% (inactive). `CCOC(=O)N1CCN(S(=O)(=O)c2ccc(C(=O)Nc3ccc(F)cc3F)cc2)CC1`: the activation was 3.94% (inactive). Regarding `O=C(Nc1ccccc1C(=O)NCCCn1ccnc1)c1ccc(Cl)cc1Cl`, the activation was -1.62% (inactive).
